Hits are enriched below; roughly 5.5% of the tested compounds scored in any of these assays.
MBNL1 CUG block: blocks human MBNL1 binding to CUG repeat RNA; Q9NR56; hit rate 0.036% among 280,000; Potency, µM (top dose mostly 57.5 µM), without a hit: at the highest dose activity change, negative = inhibition, actives largely listed as inhibitors; TR-FRET MBNL1-His/biotin-(CUG)12 binding, 665/545 ratio; active = well fitted inhibition curve with a large enough effect in the signal ratio, with a control signal flat, not every such curve was filed as active; inconclusive = small, poorly fitted or top-dose-only effect, or effect the other way, or a change in a side signal; inactive = no such curve, though single readings can be large or run the other way; the % refers to the signal ratio; also: potency is read from the fitted curve at half-maximal effect; % is scaled to controls: 0 for no effect and ±100 for the full control effect
Target sequence (Q9NR56 whole entry, looked up): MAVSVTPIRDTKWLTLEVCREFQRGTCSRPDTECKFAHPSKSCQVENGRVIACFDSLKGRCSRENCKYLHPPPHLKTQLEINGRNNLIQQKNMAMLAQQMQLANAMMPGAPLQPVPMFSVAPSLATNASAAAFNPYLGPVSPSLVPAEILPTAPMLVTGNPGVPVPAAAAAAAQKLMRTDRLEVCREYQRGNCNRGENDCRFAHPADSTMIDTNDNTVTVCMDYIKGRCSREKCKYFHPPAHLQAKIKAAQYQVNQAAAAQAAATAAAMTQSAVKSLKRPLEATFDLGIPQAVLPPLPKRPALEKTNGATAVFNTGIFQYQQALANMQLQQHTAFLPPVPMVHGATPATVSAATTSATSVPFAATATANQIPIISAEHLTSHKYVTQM
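His-tagged MBNL1 binding to biotinylated (CUG)12 RNA was measured by TR-FRET using terbium anti-His antibody (0.055 ng/ul final) and streptavidin-XL665 (5 nM final). Compounds were titrated 92 nM to 58 uM; 60 min at room temperature.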
CBFb-RUNX1 inh: blocks binding between human CBF-beta and RUNX1; 230,000 tested, under 10 active; Q01196+Q13951; Potency, µM (series often up to 59.8 µM), for the others: top-dose activity, negative = inhibition, hits mostly inhibitors; AID 1477; AlphaScreen CBFb-His/RUNX1-biotin binding, biochemical; also: % of control where 0% means no effect
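AlphaScreen binding: CBFb-His and RUNX1-biotin (30 nM each) preincubated 20 min, compound added for 15 min, then nickel and streptavidin beads for 90 min, all at room temperature. Disruption of the interaction by any mechanism counts as activity.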
CtBP-E1A inh: inhibitors of CtBP/E1A interaction; AlphaScreen GST-E1A/His-CtBP binding, 1536-well; stronger effect = lower value; activity change, % (concentration not given with the values); hit rate 0.49% among 340,000; AID 651724; in the data active = activity change below about -65%; inconclusive = mostly about -30% to -63%; also: % is scaled to controls: 0 for no effect and ±100 for the full control effect
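GST-E1A and His-tagged CtBP (125 nM each as 5X stock) were preincubated with pin-transferred compound for 2 h at 37 °C in the dark, then glutathione donor and nickel acceptor beads were added for 1 h before AlphaScreen reading.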
Six1-Eya2 blk: inhibitors of human Six1/Eya2 interaction; AlphaScreen GST-Six1/His-Eya2 binding, biochemical; stronger effect = lower value; activity change, % (test concentration not listed); hit rate 0.56% among 360,000; in the data active = activity change below about -65%; inconclusive = mostly about -30% to -63%; also: % is scaled to controls: 0 for no effect and ±100 for the full control effect
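GST-Six1 + His-Eya2 (5X stock: 250/500 nM); Tris pH 8.0, 300 mM NaCl, 0.05% BSA, 0.02% Tween 20; GSH donor/Ni acceptor beads; 1 h 37 °C dark; AlphaScreen readout.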
RORgamma inh: inhibitors of mouse ROR gamma transcriptional activity. Drosophila S2 Gal4-RORgamma UAS-luciferase reporter, 20 h. Potency, µM (highest dose often 53.6 µM), inactives show top-dose activity change, negative = inhibition, most hits filed as inhibitors. hit rate 5.4% among 310,000; also: potency is read from the fitted curve at half-maximal effect; % is scaled to controls: 0 for no effect and ±100 for the full control effect; nearly all actives have a fitted effect of over 60% in size
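Stable Schneider cell line, Gal4 DNA-binding domain fused to ROR gamma, UAS-luciferase. Cmpd 1 hr RT → CuSO4 700 uM final → 20 hr RT → luciferase reagent 10 min → luminescence.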
VP16 counter: inhibits Gal4-VP16 luciferase reporter, ROR gamma counter-screen; Drosophila S2 Gal4-VP16 UAS-luciferase, luminescence, 20 h; Potency, µM (series often up to 53.6 µM), without a hit: at the top dose activity, negative = inhibition, most hits filed as inhibitors; hit rate 3.5% among 310,000; AID 2546;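 also: Gal4-VP16 expression switched on by copper sulfate through the metallothionein promoter; potency is read from the fitted curve at half-maximal effect; % is scaled to controls: 0 for no effect and ±100 for the full control effect; nearly all actives have a fitted effect of over 50% in size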
* = called active by the depositor; u = inconclusive; x = no result shown; ! = a repeat was not active; [ ] = another dose, or the depositor's remark. Unless noted, calls follow the shape of the dose curve; as a rule, active = well fitted curve in the direction sought with a large enough effect; inconclusive = small, poorly fitted or top-dose-only effect, or another doubt; inactive = no such curve, though single readings can be large; an effect the other way counts as inactive or inconclusive.

SMILES	MBNL1 CUG block	CBFb-RUNX1 inh	CtBP-E1A inh	Six1-Eya2 blk	RORgamma inh	VP16 counter
CNC(=O)[C@H]1O[C@H](n2cnc3c(NCc4cccc(I)c4)ncnc32)[C@@H](O)[C@@H]1O	x	3.1%[21.7 µM]	x	x	28.6%	12.9%
C/C(CC(=O)Nc1cc(C)ccn1)=N\NC(=O)c1ccc(C(C)(C)C)cc1	0.8%	x	-3.1	4.6	11.2µM*	-16.2%
COc1cc(C(=O)CCN2CCC(c3ccccc3)C2)cc(OC)c1OC (stereo unspecified)	-15.9%	9.3%	0.0	4.3	15.8µM*	u
CCOC(=O)C1(C)CCCCCN1C(=O)c1csnn1 (stereo unspecified)	x	x	-17.4	15.4	x	x
O=C(CCCn1c(=S)[nH]c2cc3c(cc2c1=O)OCO3)N1CCN(c2ccc(Cl)cc2)CC1	-1.1%	1.8%	-0.2	1.9	6.31µM*	5.62µM*
COc1ccc(/C=C/C(=O)c2cc(F)ccc2OC(=O)c2ccc(OC)c(OC)c2)cc1OC	14.9%[11.5 µM]	3.6%	x	-0.2	8.91µM*	u
CCOc1cc(NC(=S)NCCCN(C)C)c(OCC)cc1NC(=O)c1cccs1	x	3.7%	-12.3	-9.0	-13.2%	6.6%
OCC[C@@H]1C[C@@H](O)[C@H](O)[C@]2(Cc3ccccc3CO2)O1	-11.6%	x	2.2	0.3	11.9%	4.1%
CCOc1ccc(C(=O)NC(=S)Nc2ccccc2N2CCOCC2)cc1Br	-23.6%	-5.4%	-17.4	-25.9	3.16µM*	4.47µM*
COC(=O)N1C(=O)[C@@](c2ccccc2)(C2CCCC2)N1C(=O)OC	-6.3%	x	0.0	-2.9	11.2µM*	-3.0%
O=C(Cc1ccccc1[N+](=O)[O-])NC1CC2CCC1C2 (stereo unspecified)	16.3%	x	-3.8	3.1	23.5%	-3.4%
CC(C)c1cc(-c2n[nH]c(=S)n2Cc2ccccc2)cs1	-16.6%	-3.2%	-7.0	-0.9	0.562µM*	u
Cc1ccc(N2CCN(S(=O)(=O)c3c(C)nc4scc(C)n4c3=O)CC2)c(C)c1	18.7%	x	-5.3	0.8	25.0%	-5.5%
COc1cc(N)c(Cc2nccc3cc(OC)c(OC)cc23)cc1OC	u	-27.9%	-10.2	-18.0	-38.1%	9.9%
CC1CN(C(=O)CSc2nnc(CNC(=O)c3ccc(S(=O)(=O)N(C)C)cc3)o2)CC(C)O1 (stereo unspecified)	-3.8%	x	2.8	0.3	-7.2%	-3.1%
CCCCn1c(N)c(C(=S)NC(=O)CC(C)(C)C)c(=O)n(C)c1=O	-4.3%	-4.8%	-2.1	-2.7	1.26µM*	0.708µM*
CCc1cc(Br)ccc1NC(=S)NCCc1ccccc1	-3.0%	x	-4.0	-12.3	5.01µM*	6.31µM*
N/C(=N\OC(=O)c1ccc(Cl)cc1[N+](=O)[O-])c1ccccn1	u	x	-14.4	-21.6	-20.9%	-26.4%
Cc1ccc(C(=O)N(C)CC(=O)Nc2cccc(C)c2C)o1	-10.7%	x	x	-0.1	-2.9%	-6.5%
C[C@H](CO)N1C[C@H](C)[C@H](CN(C)C(=O)C2CC2)OCc2cnnn2CCCC1=O	x	x	5.8	0.8	x	x
CC(C)C(=O)N1CCCC1(C)C(=O)N(C)Cc1cccc2ccccc12 (stereo unspecified)	x	x	1.5	0.8	x	x
COC(=O)c1c(NC(=O)c2ccc([N+](=O)[O-])o2)sc2c1CCN(C(C)C)C2	3.4%	x	-13.4	u	u	u
Cc1csc(C(=O)NN)c1N(C)C	0.1%	11.5%	-6.4	0.2	0.562µM*	u
CCCCNC(=S)NNC(=O)c1c(Cl)c(C)nn1C	-7.3%	-11.9%	-5.2	-12.3	1.41µM*	-29.6%
COc1ccccc1NC(=O)CSc1nccn1Cc1ccccc1	3.8%	x	-1.4	-6.3	-19.0%	24.5%
SMILES	MBNL1 CUG block	CBFb-RUNX1 inh	CtBP-E1A inh	Six1-Eya2 blk	RORgamma inh	VP16 counter
Oc1c(C(Nc2cccc(C(F)(F)F)c2)c2cccnc2)ccc2cccnc12 (stereo unspecified)	x	x	-85.5*	-82.5*	2.51µM*	2.82µM*
Cc1ccc(NC(=S)NC(=O)c2ccc(Br)o2)c(C)c1	-2.6%	0.5%	0.5	5.9	2.24µM*	u
C[C@H]1COC(=O)[C@H]2CCCN2C(=O)[C@@H](C)COC(=O)[C@H]2CCCN2C1=O	x	4.6%[13.1 µM]	x	x	-10.8%[10 µM]	-3.1%[10 µM]
CCOc1ccc(CCNc2ccc3nnc(-c4ccccc4)n3n2)cc1OCC	-1.7%	2.7%[2.36 µM]	u	-71.9*	30.0%	0.4%
CC(C)(C)C(=O)NNc1nc(-c2ccccc2)c2cc(Br)ccc2n1	15.6%	-8.7%	-26.4	-22.9	-17.9%	4.2%
Cc1nc2ccccc2n1C1CC(=O)N(Cc2ccccc2)C1=O (stereo unspecified)	-5.7%	-3.8%	6.4	0.8	-28.8%	6.31µM*
CCc1ccc(OCC(=O)NC(NC(=S)Nc2ccccc2C)C(Cl)(Cl)Cl)cc1 (stereo unspecified)	u	2.7%	9.3	2.4	6.31µM*	5.01µM*
Cc1c(Br)c(=O)oc2c(Br)c(O)c(O)cc12	u	-2.3%	-2.8	-25.9	5.01µM*	-20.0%
CCCN(CC(=O)Nc1ccccc1OC)C(=O)c1ccc2c(c1)NC(=O)C(C)S2 (stereo unspecified)	x	x	1.5	7.5	x	x
Cc1cccc(N2CCN(C(=O)Cn3nc(C)n4cccc4c3=O)CC2C)c1 (stereo unspecified)	-1.6%	x	-3.2	-1.1	-13.8%	0.9%
CN(C(=O)Nc1ccc(Cl)cc1Cl)[C@H]1c2cc(Br)ccc2OC[C@H]1CO	-4.6%	17.1%	-4.3	-0.2	2.82µM*	u
S=c1[nH]nc(-c2ccc(Br)o2)n1Cc1ccccc1	5.7%	-1.7%	-5.7	-3.3	6.31µM*	12.6µM*
CCC(C)c1ccccc1NC(=O)c1cccnc1 (stereo unspecified)	1.7%	8.0%	0.7	4.8	11.2µM*	10.9%
COc1ccc(COC(=O)CNC(=O)C2CCCCC2)cc1F	x	x	-1.4	5.1	x	x
COc1cccc(CCNC(=O)c2cc(COc3c(F)cccc3F)on2)c1	1.2%	x	x	16.3	39.4%	3.0%
CC1CCC2(CC1)NC(=O)N(CC(=O)N1CC(C)CC(C)C1)C2=O (stereo unspecified)	x	x	-0.9	7.2	x	x
O=C(O)c1cccc(Cn2cc(Cl)cn2)c1	-22.5%	3.6%	-1.4	1.4	2.7%	-0.7%
COc1ccc(-c2cc3c(nn2)-c2ccccc2C3=O)cc1	u	-9.6%	-20.1	-5.5	2.51µM*	u
NNC(=O)c1cccc(COc2ccc(Br)cc2)c1	u	-5.9%	-17.9	-5.8	u	-96.6%
COc1cc2oc(=O)cc(CN3CCN(c4ccccc4OC)CC3)c2cc1Cl	x	x	-0.4	-7.9	x	x
